An excerpt weighted towards active compounds, which were near 3.1% of everything screened.
PAX8 reporter: lowers PAX8-driven luciferase in RMG-I cells | RMG-I TPO-luciferase reporter, SteadyGlo, 24 h | inhibition, % at 12.6 µM | 360,000 compounds, 1.2% hits;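 active = mean replicate inhibition at least 60% with every replicate also reaching 60%; inconclusive = only one of the two criteria is met; inactive = mean below 60% and not all replicates reaching 60%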;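 also: luciferase light reporting Pax8 driven TPO promoter activity; plate controls were median of neutral control wells for no effect and mitoxantrone controls for full effect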
EWS-Fli inh: inhibitors of EWS/Fli oncoprotein transcriptional activity | A673 NR0B1-luciferase reporter, viability-normalised | inhibition, % at 12.6 µM | 350,000 compounds, 0.67% hits | AID 651661;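 active = mean inhibition of at least 50% after viability correction, with every replicate also passing that limit; inconclusive = mean reaches 50% but only one of two replicates passes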;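 also: firefly luciferase signal divided by Alamar Blue viability fluorescence both relative to DMSO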
C2C12 statin: protects C2C12 myotubes from simvastatin toxicity. ATP luminescence, 48 h; scaled: DMSO 0, geranylgeraniol control 100. rescue of ATP level, % at 7.49 µM. 330,000 compounds, 0.78% hits. AID 602340;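 active = mean ATP rescue above about 67%, or every replicate alone reaching that limit, limit read from the data, passing the limit was not always enough; inconclusive = no clear call, values can overlap the other calls; inactive = mean under the limit and some replicate under it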;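 also: myotubes were challenged with 10 µM simvastatin during compound exposure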
HIV Env fusion: inhibitors of HIV Env-mediated cell fusion; HeLa-JRFL Env/CEM21 cell fusion, luciferase; inhibition, % at 12.3 µM; 360,000 compounds, 1.1% hits;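 active = mean replicate inhibition score of at least 50 and every replicate individually at or above 50; inconclusive = only one of the two criteria met; inactive = mean below 50 and not all replicates reaching 50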;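 also: 0% = plate neutral controls and 100% = maraviroc near 300 nM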
miR122 inh: inhibitors of miR-122 in Huh7 cells. Huh7 miR-122 Renilla luciferase sensor, 48 h; neutral wells = 0, positive control = 100. 340,000 compounds, 0.3% hits. activation (reporter increase), % at 12.5 µM;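 active = mean replicate activation score at least 90 and every replicate individually at or above 90; inconclusive = only one of the two criteria met; inactive = neither criterion met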;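 also: higher luciferase means less miR-122 activity so hits act as miR-122 inhibitors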
GSIS activator: primary screen for activators of insulin secretion dependent on glucose, INS-1E cells, GLuc reporter luminescence | activation, % at 16.6 µM | 370,000 compounds, 0.61% hits | AID 743287 | INS-1E GLuc reporter insulin secretion, 2-3 h;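 active = lowest replicate activation of at least 40%, so every replicate reaches that level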;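 also: 0% = median of neutral control wells and 100% = median of IBMX positive control wells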
Active calls of the source: *; ! = not active in a repeat; [ ] = another dose, or the depositor's remark.

CO[C@@H]1CN(C)C(=O)c2ccc(NC(=O)C3CCCC3)cc2OC[C@@H](C)N(S(=O)(=O)c2ccc(Cl)cc2)C[C@H]1C was read as PAX8 reporter 10, EWS-Fli inh -2, C2C12 statin 14 and HIV Env fusion -7[16.7 µM].
For O=C(O)Cn1c(O)c(C2=c3ccccc3=NC2=O)sc1=O the results were PAX8 reporter 16, EWS-Fli inh 16, C2C12 statin 1, HIV Env fusion -4, miR122 inh -2 and GSIS activator 4.
For CC1=C(SCc2ccccc2)C(=O)c2ccccc2C1=O the results were PAX8 reporter 64*, EWS-Fli inh 39, C2C12 statin 2, HIV Env fusion -32 and GSIS activator -22.
C=CCNC(=S)N/N=C/c1ccc(-c2ccc(Cl)cc2Cl)o1 was read as PAX8 reporter 8, EWS-Fli inh 22, C2C12 statin 4, HIV Env fusion -234, miR122 inh 3 and GSIS activator 56.
`C[C@@H]1CN([C@@H](C)CO)C(=O)c2c(c3ccccc3n2C)-c2ccccc2CO[C@@H]1CN(C)S(=O)(=O)c1ccc(C#N)cc1` gave EWS-Fli inh 2, C2C12 statin 9 and GSIS activator 7.
Screening O=C(C[C@@H]1CC[C@H](NC(=O)C2CC2)[C@@H](CO)O1)NCc1ccccc1Cl returned PAX8 reporter -15, EWS-Fli inh -7, C2C12 statin 3, HIV Env fusion -3[16.7 µM] and GSIS activator 12.
Screening COc1cccc(-n2nnnc2SCC(=O)NCCc2ccc(OC)c(OC)c2)c1 returned PAX8 reporter 15, EWS-Fli inh 4, HIV Env fusion 9 and GSIS activator 6.
Screening COc1ccc(CN(C)C[C@@H]2Oc3ccc(NS(C)(=O)=O)cc3C(=O)N([C@H](C)CO)C[C@H]2C)cc1 returned PAX8 reporter -15, EWS-Fli inh -8, C2C12 statin -2, miR122 inh -7[16.7 µM] and GSIS activator 13.
`COc1ccc(NC(=O)Nc2cccc3c2O[C@H](CN(C)C(=O)Nc2ccc4c(c2)OCO4)[C@H](C)CN([C@H](C)CO)C3=O)cc1` gave EWS-Fli inh -9, C2C12 statin 33, miR122 inh -6[16.7 µM] and GSIS activator 15.
For C[C@H](CO)N1C[C@H](C)[C@@H](CN(C)S(=O)(=O)c2ccc(-c3ccccc3)cc2)OCc2cn(nn2)CCCC1=O the results were PAX8 reporter 76*!, EWS-Fli inh 10, C2C12 statin 4, HIV Env fusion -24, miR122 inh -1 and GSIS activator 0.
`C[C@H](CO)N1C[C@H](C)[C@@H](CN(C)Cc2ccccc2)Oc2ccc(NC(=O)Cc3ccccc3)cc2CC1=O` gave PAX8 reporter 12, EWS-Fli inh 4, C2C12 statin 65, HIV Env fusion 28[16.7 µM], miR122 inh 26[16.7 µM] and GSIS activator -10.
For O=C(O/N=C1\CCS(=O)(=O)c2sccc21)c1ccccc1 the results were C2C12 statin 0, miR122 inh 170* and GSIS activator -14.
Screening COC(=O)[C@@]12C[C@@H](CC(=O)N3CCN(C(=O)c4ccco4)CC3)C(=O)N(Cc3ccco3)C1=CCC(C)(C)C2 returned PAX8 reporter 87*, EWS-Fli inh 0, HIV Env fusion 5 and GSIS activator -16.
`C[C@H](CO)N1C[C@H](C)[C@H](CN(C)CC2CC2)OCCCC[C@H](C)Oc2ccc(NC(=O)Nc3ccccc3)cc2C1=O` gave PAX8 reporter -1, HIV Env fusion 25[16.7 µM], miR122 inh -1[16.7 µM] and GSIS activator 8.
`C[C@H](CO)N1C[C@H](C)[C@H](CN(C)S(=O)(=O)c2ccccc2)Oc2ccc(NC(=O)NC3CCCCC3)cc2CC1=O` gave PAX8 reporter 3, EWS-Fli inh -3, C2C12 statin 2, HIV Env fusion 87*, miR122 inh 0[16.7 µM] and GSIS activator -15.
Nc1ncc(Br)cc1S(=O)(=O)NC1CCCCC1 was read as PAX8 reporter 3, C2C12 statin 0, HIV Env fusion -5, miR122 inh 126* and GSIS activator 7.
COc1ccc(CN(C)C[C@@H]2OCCCC[C@H](C)Oc3ccc(NC(=O)Nc4ccc(C(F)(F)F)cc4)cc3C(=O)N([C@@H](C)CO)C[C@@H]2C)cc1 was read as PAX8 reporter -26, EWS-Fli inh 83*, C2C12 statin -52, HIV Env fusion 76*[16.7 µM], miR122 inh -24[16.7 µM] and GSIS activator 24.
`CC(C)C(=O)Nc1ccc2c(c1)C(=O)N(C)[C@@H]1CC[C@H](CC(=O)N[C@@H](C)c3ccccc3)O[C@@H]1CO2` gave PAX8 reporter 31, EWS-Fli inh 0, C2C12 statin 0, HIV Env fusion -11[16.7 µM], miR122 inh 0[16.7 µM] and GSIS activator -1.
Screening C=CCn1c(-c2csc(-c3ccc(OC)c(OC)c3)n2)n[nH]c1=S returned PAX8 reporter -10, EWS-Fli inh 10, HIV Env fusion -17 and GSIS activator 83*.
COc1ccc(OC)c(S(=O)(=O)N2CCC(C(=O)Nc3ccccc3)CC2)c1 was read as PAX8 reporter -13, EWS-Fli inh 14, C2C12 statin 91*, HIV Env fusion 26, miR122 inh -4 and GSIS activator -8.
`C[C@H]1CN([C@@H](C)CO)S(=O)(=O)c2ccc(C#CCN(C)C)cc2O[C@@H]1CN(C)Cc1ccc2c(c1)OCO2` gave EWS-Fli inh 10, C2C12 statin -54, HIV Env fusion -36[16.7 µM], miR122 inh 104*[16.7 µM] and GSIS activator 13.
For CCOCC(=O)NCc1ccc2c(c1)OCO2 the results were C2C12 statin 76* and miR122 inh -9.
COc1ccc(-c2ocnc2C(=O)Nc2ccc(N3CCOCC3)cc2N2CCOCC2)cc1OC was read as PAX8 reporter 28, EWS-Fli inh 3, C2C12 statin -5, HIV Env fusion 5, miR122 inh -5 and GSIS activator 85*.
